# Assay results reported in paper PMC7862700, “An all-to-all approach to the identification of sequence-specific readers for epigenetic DNA modifications on cytosine”.
# Legend:
# Experiment in all cases: DAPPL (digital affinity profiling via proximity ligation, sequencing); 10 mM Tris-HCl pH 7.5, 50 mM NaCl, 1 mM DTT, 4% glycerol, room temperature, 30 min; GST-TFs on glutathione beads, 16-mer random dsDNA library, 0.1% formaldehyde crosslink after washing; high values mean tight binding
# FLI1 = target: T1, FLI1 (Homo sapiens, UniProt Q01543 1-452); conditions: protein: recombinant; tags: N-terminal GST; dsDNA, one strand shown
# T1 sequence: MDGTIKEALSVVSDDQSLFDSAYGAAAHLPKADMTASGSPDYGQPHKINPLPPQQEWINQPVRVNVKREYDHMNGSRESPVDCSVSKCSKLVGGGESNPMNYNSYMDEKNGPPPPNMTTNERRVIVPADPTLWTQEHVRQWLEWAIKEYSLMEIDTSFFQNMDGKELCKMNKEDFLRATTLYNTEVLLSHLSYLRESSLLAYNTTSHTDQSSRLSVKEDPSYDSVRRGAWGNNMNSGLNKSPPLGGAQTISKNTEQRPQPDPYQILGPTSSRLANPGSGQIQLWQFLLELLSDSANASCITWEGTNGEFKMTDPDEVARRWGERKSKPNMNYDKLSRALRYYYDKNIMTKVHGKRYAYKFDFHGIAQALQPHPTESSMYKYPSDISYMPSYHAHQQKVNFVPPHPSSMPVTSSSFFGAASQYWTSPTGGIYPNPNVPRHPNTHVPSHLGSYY
# Method in brief: (§1)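 Pools of DNA-barcoded human transcription factors, expressed in yeast as GST fusions on glutathione beads and combined with a tag-only sample, were incubated with 200 nmole of a 16-mer random double-stranded DNA library. Incubation took 30 min at room temperature in Tris/NaCl/DTT/glycerol buffer and was followed by washing, 0.1% formaldehyde crosslinking, proximity ligation (BsaI/T4 ligase, 1 h, 37 °C), PCR amplification and sequencing on an Illumina NextSeq500. Binding signal is the ratio of a hexamer's read frequency for a factor to its frequency for the tag-only sample.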
# ELK1 = target: T2, ELK1 (Homo sapiens, UniProt P19419 1-428); conditions: protein: recombinant; tags: N-terminal GST; dsDNA, one strand shown
# T2 sequence: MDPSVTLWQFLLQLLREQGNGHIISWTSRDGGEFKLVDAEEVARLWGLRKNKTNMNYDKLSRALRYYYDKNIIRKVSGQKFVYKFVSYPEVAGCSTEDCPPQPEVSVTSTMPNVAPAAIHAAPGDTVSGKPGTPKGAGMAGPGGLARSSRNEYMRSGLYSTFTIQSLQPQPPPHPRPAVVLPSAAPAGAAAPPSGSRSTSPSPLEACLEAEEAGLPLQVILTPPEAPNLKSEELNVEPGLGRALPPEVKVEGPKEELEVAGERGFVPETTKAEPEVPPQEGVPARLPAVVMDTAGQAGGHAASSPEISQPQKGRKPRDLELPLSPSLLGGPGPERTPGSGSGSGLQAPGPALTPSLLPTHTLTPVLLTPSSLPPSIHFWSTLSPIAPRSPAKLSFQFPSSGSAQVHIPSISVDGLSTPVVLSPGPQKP
# Method in brief: as §1
# GABPA = target: T3, GABPA (Homo sapiens, UniProt Q06546 1-454); conditions: protein: recombinant; tags: N-terminal GST; dsDNA, one strand shown
# T3 sequence: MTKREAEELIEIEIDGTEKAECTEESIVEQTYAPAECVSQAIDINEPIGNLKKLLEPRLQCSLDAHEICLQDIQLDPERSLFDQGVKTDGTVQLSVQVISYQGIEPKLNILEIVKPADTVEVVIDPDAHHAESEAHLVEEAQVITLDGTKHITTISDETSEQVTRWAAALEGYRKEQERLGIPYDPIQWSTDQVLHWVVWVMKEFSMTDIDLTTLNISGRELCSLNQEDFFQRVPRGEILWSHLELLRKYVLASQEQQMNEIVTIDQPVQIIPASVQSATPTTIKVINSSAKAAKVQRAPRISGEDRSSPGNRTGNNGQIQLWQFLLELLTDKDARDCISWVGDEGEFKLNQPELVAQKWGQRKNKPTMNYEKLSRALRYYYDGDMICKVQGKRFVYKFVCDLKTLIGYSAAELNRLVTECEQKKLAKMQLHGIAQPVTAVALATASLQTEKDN
# Method in brief: as §1
# ERG = target: T4, ERG (Homo sapiens, UniProt P11308 1-479); conditions: protein: recombinant; tags: N-terminal GST; dsDNA, one strand shown
# T4 sequence: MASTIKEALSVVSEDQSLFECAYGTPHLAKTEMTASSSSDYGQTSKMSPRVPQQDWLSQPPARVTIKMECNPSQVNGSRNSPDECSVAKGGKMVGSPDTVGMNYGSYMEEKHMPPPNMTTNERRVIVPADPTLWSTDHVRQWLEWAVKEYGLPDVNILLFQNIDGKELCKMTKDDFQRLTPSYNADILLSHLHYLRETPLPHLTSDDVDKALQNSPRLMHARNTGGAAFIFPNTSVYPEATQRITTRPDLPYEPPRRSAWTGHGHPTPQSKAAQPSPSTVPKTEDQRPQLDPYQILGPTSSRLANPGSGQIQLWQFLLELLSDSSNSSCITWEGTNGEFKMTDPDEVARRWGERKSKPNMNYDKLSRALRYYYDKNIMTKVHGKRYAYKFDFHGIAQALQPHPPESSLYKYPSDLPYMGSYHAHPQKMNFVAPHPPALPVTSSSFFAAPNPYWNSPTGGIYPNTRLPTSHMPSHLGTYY
# Method in brief: as §1
# ELF1 = ELF1 (Homo sapiens, UniProt P32519 1-619); conditions: protein: recombinant; tags: N-terminal GST; dsDNA, one strand shown
# Method in brief: as §1
# EHF = target: T5, EHF (Homo sapiens, UniProt Q9NZC4 1-300); conditions: protein: recombinant; tags: N-terminal GST; dsDNA, one strand shown
# T5 sequence: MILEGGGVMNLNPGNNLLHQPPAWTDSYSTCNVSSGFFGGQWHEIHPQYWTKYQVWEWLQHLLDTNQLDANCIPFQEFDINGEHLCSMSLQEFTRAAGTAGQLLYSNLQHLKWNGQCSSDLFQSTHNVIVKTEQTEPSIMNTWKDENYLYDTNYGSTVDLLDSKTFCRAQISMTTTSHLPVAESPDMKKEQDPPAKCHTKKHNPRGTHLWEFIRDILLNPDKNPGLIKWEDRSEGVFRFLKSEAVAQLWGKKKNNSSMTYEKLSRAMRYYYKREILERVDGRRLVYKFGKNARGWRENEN
# Method in brief: as §1
# SPI1 = SPI1 (Homo sapiens, UniProt P17947 1-270); conditions: protein: recombinant; tags: N-terminal GST; dsDNA, one strand shown
# Method in brief: as §1
# SPIB = SPIB (Homo sapiens, UniProt Q01892 1-262); conditions: protein: recombinant; tags: N-terminal GST; dsDNA, one strand shown
# Method in brief: as §1
# ELK3 = target: T6, ELK3 (Homo sapiens, UniProt P41970 1-407); conditions: protein: recombinant; tags: N-terminal GST; dsDNA, one strand shown
# T6 sequence: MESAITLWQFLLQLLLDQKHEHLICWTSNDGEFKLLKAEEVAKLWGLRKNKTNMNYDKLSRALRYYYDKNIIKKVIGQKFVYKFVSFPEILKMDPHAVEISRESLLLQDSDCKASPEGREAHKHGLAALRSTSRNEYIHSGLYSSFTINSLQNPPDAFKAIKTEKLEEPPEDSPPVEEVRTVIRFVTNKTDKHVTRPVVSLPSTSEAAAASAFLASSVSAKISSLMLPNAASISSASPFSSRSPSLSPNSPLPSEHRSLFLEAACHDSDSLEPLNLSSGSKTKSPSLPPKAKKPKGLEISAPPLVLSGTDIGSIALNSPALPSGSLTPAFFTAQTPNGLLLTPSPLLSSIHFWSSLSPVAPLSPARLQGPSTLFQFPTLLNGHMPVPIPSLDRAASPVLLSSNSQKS
# Method in brief: as §1
# FEV = target: T7, FEV (Homo sapiens, UniProt Q99581 1-238); conditions: protein: recombinant; tags: N-terminal GST; dsDNA, one strand shown
# T7 sequence: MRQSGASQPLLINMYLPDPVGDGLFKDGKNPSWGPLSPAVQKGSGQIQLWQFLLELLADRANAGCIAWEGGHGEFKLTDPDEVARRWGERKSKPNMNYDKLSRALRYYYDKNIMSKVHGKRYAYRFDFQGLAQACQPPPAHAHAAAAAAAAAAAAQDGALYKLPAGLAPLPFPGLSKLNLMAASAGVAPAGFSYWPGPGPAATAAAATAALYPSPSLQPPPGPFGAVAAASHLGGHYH
# Method in brief: as §1
# ETV5 = ETV5 (Homo sapiens, UniProt P41161 1-510); conditions: protein: recombinant; tags: N-terminal GST; dsDNA, one strand shown
# Method in brief: as §1
# HSF1 = HSF1 (Homo sapiens, UniProt Q00613 1-529); conditions: protein: recombinant; tags: N-terminal GST; chain copies: 3; dsDNA, one strand shown
# Method in brief: as §1
# SPIC = target: T8, SPIC (Homo sapiens, UniProt Q8N5J4 1-248); conditions: protein: recombinant; tags: N-terminal GST; dsDNA, one strand shown
# T8 sequence: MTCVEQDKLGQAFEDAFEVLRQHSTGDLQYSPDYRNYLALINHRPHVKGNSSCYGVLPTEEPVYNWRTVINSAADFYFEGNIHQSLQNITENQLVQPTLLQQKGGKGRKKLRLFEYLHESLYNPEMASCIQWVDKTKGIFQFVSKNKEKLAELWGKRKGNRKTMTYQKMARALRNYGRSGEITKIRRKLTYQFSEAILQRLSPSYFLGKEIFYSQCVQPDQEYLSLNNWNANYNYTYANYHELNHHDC
# Method in brief: as §1
# ELF4 = ELF4 (Homo sapiens, UniProt Q99607 1-663); conditions: protein: recombinant; tags: N-terminal GST; dsDNA, one strand shown
# Method in brief: as §1
# ELK4 = target: T9, ELK4 (Homo sapiens, UniProt P28324-2 1-405); conditions: protein: recombinant; tags: N-terminal GST; dsDNA, one strand shown
# T9 sequence: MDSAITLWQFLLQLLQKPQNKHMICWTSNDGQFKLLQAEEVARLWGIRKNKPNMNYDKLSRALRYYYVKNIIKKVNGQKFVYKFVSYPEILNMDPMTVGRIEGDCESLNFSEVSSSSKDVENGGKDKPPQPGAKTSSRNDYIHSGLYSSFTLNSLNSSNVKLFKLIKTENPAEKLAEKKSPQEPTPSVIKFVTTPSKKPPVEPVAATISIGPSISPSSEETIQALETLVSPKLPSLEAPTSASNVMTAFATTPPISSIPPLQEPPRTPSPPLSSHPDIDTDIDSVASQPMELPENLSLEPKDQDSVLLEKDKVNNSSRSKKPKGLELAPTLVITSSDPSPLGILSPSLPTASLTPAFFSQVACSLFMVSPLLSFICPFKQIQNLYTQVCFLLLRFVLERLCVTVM
# Method in brief: as §1
# ETV2 = target: T10, ETV2 (Homo sapiens, UniProt O00321 1-342); conditions: protein: recombinant; tags: N-terminal GST; dsDNA, one strand shown
# T10 sequence: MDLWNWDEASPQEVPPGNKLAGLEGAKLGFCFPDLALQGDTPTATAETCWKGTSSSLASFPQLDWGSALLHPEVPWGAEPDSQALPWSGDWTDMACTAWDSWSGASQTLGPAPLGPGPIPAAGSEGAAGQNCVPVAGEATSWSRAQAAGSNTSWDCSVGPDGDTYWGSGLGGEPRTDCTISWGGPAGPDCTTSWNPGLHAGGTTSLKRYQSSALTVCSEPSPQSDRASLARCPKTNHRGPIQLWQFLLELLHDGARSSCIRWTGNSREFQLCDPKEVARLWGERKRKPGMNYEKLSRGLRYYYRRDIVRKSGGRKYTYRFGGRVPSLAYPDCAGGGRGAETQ
# Method in brief: as §1
# ELF3 = target: T11, ELF3 (Homo sapiens, UniProt P78545 1-371); conditions: protein: recombinant; tags: N-terminal GST; dsDNA, one strand shown
# T11 sequence: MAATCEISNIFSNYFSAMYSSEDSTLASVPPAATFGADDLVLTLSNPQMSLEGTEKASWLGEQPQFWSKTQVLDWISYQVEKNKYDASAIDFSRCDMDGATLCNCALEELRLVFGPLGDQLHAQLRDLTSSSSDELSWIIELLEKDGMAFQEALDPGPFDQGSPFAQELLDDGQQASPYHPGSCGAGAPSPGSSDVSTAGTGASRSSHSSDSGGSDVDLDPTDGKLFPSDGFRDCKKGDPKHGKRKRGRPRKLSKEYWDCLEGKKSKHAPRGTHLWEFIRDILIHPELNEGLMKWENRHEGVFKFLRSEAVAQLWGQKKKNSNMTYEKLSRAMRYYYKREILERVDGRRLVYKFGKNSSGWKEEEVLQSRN
# Method in brief: as §1
# CRX = CRX (Homo sapiens, UniProt O43186 1-299); conditions: protein: recombinant; tags: N-terminal GST; dsDNA, one strand shown
# Method in brief: as §1
# ETV1 = ETV1 (Homo sapiens, UniProt P50549 1-477); conditions: protein: recombinant; tags: N-terminal GST; dsDNA, one strand shown
# Method in brief: as §1
# ETV1, sequence (P50549 whole entry): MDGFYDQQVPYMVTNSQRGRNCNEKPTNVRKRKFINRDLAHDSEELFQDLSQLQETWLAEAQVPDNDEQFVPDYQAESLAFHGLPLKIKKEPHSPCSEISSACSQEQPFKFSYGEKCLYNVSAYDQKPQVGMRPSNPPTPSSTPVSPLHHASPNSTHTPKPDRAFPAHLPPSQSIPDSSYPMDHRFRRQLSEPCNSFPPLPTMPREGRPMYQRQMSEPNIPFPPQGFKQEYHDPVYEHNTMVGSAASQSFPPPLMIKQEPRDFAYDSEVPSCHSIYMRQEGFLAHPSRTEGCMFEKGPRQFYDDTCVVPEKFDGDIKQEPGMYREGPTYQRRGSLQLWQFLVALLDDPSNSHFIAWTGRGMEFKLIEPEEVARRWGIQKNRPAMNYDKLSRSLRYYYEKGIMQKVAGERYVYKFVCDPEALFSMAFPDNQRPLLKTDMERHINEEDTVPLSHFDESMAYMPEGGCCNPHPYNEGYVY
# CRX, sequence (O43186 whole entry): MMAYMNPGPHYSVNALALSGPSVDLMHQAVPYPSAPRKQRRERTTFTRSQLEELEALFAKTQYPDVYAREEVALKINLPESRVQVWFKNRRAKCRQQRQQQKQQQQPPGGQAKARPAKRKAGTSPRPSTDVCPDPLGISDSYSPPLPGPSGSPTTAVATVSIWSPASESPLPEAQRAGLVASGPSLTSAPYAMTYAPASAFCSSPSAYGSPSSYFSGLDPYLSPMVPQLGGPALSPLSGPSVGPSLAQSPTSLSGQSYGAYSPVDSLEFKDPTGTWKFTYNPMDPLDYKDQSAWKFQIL
# HSF1, sequence (Q00613 whole entry): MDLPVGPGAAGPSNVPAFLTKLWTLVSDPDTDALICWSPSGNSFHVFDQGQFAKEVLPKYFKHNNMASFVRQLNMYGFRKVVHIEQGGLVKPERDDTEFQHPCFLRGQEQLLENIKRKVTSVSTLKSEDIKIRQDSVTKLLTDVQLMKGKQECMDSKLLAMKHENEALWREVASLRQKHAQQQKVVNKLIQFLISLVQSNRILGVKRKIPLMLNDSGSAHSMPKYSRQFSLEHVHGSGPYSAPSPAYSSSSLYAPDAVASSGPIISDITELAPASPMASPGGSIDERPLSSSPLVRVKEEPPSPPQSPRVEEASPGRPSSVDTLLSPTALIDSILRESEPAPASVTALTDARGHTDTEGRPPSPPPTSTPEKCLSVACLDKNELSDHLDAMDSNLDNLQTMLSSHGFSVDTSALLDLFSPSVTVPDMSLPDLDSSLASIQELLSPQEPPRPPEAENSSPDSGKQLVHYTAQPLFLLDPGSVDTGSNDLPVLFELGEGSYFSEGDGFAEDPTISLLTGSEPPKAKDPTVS
# ELF1, sequence (P32519 whole entry): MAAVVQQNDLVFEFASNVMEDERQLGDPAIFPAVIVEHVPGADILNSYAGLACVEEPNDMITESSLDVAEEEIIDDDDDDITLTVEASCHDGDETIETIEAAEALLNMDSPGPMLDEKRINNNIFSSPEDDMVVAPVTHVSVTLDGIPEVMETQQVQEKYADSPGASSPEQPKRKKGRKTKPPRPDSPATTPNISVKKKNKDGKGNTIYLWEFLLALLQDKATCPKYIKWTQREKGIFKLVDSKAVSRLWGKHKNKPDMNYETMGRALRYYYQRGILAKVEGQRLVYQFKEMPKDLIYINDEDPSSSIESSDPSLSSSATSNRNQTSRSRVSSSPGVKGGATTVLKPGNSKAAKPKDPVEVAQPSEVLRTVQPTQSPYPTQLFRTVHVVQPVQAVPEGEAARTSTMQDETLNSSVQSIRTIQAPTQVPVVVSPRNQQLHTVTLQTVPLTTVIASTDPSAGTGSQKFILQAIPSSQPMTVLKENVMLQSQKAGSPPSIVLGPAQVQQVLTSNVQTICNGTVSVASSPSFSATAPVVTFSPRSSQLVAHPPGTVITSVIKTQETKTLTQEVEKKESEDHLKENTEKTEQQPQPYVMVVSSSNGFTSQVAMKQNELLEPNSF
# ELF4, sequence (Q99607 whole entry): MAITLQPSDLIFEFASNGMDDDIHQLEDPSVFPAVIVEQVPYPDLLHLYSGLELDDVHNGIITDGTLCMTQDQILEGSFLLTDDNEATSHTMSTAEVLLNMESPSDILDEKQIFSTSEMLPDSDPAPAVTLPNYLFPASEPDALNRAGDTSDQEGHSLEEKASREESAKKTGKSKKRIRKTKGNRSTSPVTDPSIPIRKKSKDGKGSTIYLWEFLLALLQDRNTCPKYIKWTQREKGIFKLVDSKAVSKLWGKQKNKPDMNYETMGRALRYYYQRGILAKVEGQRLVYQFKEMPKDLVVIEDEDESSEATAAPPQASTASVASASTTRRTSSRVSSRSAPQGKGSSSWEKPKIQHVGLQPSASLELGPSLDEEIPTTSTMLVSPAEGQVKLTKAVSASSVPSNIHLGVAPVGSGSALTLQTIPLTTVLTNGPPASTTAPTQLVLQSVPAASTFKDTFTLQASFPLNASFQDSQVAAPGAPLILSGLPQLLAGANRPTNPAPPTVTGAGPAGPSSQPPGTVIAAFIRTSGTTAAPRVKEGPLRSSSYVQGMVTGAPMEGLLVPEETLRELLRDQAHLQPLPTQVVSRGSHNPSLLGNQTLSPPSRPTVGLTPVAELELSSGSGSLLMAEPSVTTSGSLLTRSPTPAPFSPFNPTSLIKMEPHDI
# ETV5, sequence (P41161 whole entry): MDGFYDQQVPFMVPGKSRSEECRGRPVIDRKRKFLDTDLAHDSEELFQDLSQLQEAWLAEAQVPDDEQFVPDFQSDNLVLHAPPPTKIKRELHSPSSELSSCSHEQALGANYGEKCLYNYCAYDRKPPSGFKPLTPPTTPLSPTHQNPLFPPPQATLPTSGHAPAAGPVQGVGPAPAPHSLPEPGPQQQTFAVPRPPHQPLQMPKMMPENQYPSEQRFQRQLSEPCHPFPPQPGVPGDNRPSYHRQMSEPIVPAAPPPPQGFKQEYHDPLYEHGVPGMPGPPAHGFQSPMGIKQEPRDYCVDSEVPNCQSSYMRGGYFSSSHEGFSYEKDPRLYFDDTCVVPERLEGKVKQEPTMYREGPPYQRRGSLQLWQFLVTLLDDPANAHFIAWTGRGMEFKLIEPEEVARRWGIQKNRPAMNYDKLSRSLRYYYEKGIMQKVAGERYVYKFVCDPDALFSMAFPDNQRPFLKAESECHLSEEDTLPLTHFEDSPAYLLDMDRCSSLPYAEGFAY
# SPIB, sequence (Q01892 whole entry): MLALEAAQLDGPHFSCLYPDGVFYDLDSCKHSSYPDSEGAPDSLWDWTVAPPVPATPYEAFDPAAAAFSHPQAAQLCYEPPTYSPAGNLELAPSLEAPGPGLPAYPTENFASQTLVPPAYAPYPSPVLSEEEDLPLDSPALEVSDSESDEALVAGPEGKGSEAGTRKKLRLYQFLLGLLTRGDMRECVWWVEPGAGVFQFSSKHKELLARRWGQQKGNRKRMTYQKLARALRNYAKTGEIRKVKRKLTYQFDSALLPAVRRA
sequence,measurement,setting,value
AAATTC,binding signal,FLI1,"1.31 fold enrichment (6-mer frequency, TF over GST control)"
same,binding signal,ELK1,"1.31 fold enrichment (6-mer frequency, TF over GST control)"
same,binding signal,GABPA,"1.4 fold enrichment (6-mer frequency, TF over GST control)"
same,binding signal,ERG,"1.24 fold enrichment (6-mer frequency, TF over GST control)"
same,binding signal,ELF1,"1.31 fold enrichment (6-mer frequency, TF over GST control)"
same,binding signal,EHF,"1.32 fold enrichment (6-mer frequency, TF over GST control)"
same,binding signal,SPI1,"1.26 fold enrichment (6-mer frequency, TF over GST control)"
same,binding signal,SPIB,"1.33 fold enrichment (6-mer frequency, TF over GST control)"
same,binding signal,ELK3,"1.42 fold enrichment (6-mer frequency, TF over GST control)"
same,binding signal,FEV,"1.26 fold enrichment (6-mer frequency, TF over GST control)"
same,binding signal,ETV5,"1.38 fold enrichment (6-mer frequency, TF over GST control)"
same,binding signal,HSF1,"1.95 fold enrichment (6-mer frequency, TF over GST control)"
same,binding signal,SPIC,"1.34 fold enrichment (6-mer frequency, TF over GST control)"
same,binding signal,ELF4,"1.32 fold enrichment (6-mer frequency, TF over GST control)"
same,binding signal,ELK4,"1.15 fold enrichment (6-mer frequency, TF over GST control)"
same,binding signal,ETV2,"1.26 fold enrichment (6-mer frequency, TF over GST control)"
same,binding signal,ELF3,"1.35 fold enrichment (6-mer frequency, TF over GST control)"
same,binding signal,CRX,"1.51 fold enrichment (6-mer frequency, TF over GST control)"
same,binding signal,ETV1,"1.3 fold enrichment (6-mer frequency, TF over GST control)"
